Assay [1] in a line: A CellTox Green Cytotoxicity Assay to monitor cytotoxicity in HEK293 cells - 32 hour (AID 1224881). Note: nearly all actives have a fitted effect of over 40% in size. Note: potency is the fitted concentration of half-maximal effect. The method, boiled down: (§1)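 Cells (HEK293, 600/well) and dye reagent are dispensed together. After 5 h at 37 C, 23 nL compound is pinned in. Plates stay at 37 C for 40 h with fluorescence read at 0h, 8h, 16h, 24h, 32h and 40h.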
Assay [2] in a line: A CellTox Green Cytotoxicity Assay to monitor cytotoxicity in HepG2 cells - 0 hour (AID 1224882). Note: nearly all actives have a fitted effect of over 35% in size. Put shortly:
(§2)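 Cells and non-lytic dye reagent are dispensed together (600 HepG2 cells/well) and incubated 5 h before DMSO compound transfer. Kinetic fluorescence is then recorded in the same wells during 40 h at 37 C.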

Assay [3] in a line: A CellTox Green Cytotoxicity Assay to monitor cytotoxicity in HepG2 cells - 32 hour (AID 1224883). Note: nearly all actives have a fitted effect of over 50% in size. Note: potency is the fitted concentration of half-maximal effect. Put shortly: as §2
A short description of assay [4]: A CellTox Green Cytotoxicity Assay to monitor cytotoxicity in HEK293 cells - 8 hour (AID 1224884). Note: nearly all actives have a fitted effect of over 35% in size. The method, boiled down:
as §1

Assay [5] is described as follows: qHTS RealTime-Glo MT Cell Viability Assay in HepG2 cells - 16 hour (AID 1224885). Note: nearly all actives have a fitted effect of over 50% in size. Note: potency is the fitted concentration of half-maximal effect. The method, boiled down:
(§3)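 Cells + NanoLuc/prosubstrate dispensed (600 cells/well) → 5 h at 37 C/5% CO2 → compounds in DMSO transferred → 40 h incubation at 37 C, luminescence read at 0, 8, 16, 24, 32, 40 h.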
(In general: qHTS replaces the single test concentration by a dilution series.)

The nature of assay [6]: qHTS RealTime-Glo MT Cell Viability Assay in HEK293 cells - 24 hour (AID 1224886). Note: potency is the fitted concentration of half-maximal effect; nearly all actives have a fitted effect of over 50% in size. The method, boiled down:
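Tox21 10K qHTS, HEK293, 600 cells/well, RealTime-Glo reagent co-dispensed with cells; 5 h preincubation, compound by pintool, 37 C, luminescence at 0–40 h.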

Assay [7] in a line: qHTS RealTime-Glo MT Cell Viability Assay in HEK293 cells - 8 hour (AID 1224887). Note: potency is the fitted concentration of half-maximal effect; nearly all actives have a fitted effect of over 50% in size. The method, boiled down:
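Real-time viability in HEK293: signal arises when living cells convert a prosubstrate for NanoLuc in the medium, so luminescence tracks viable cell number. Compound (23 nL, DMSO) added 5 h post-seeding; kinetic reads at 0–40 h, 37 C.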

Assay [8] is described as follows: A CellTox Green Cytotoxicity Assay to monitor cytotoxicity in HEK293 cells - 16 hour (AID 1224888). Note: nearly all actives have a fitted effect of over 35% in size. Note: potency is the fitted concentration of half-maximal effect. Put shortly: as §1
A short description of assay [9]: A CellTox Green Cytotoxicity Assay to monitor cytotoxicity in HepG2 cells - 8 hour (AID 1224890). Note: nearly all actives have a fitted effect of over 45% in size. Note: potency is the fitted concentration of half-maximal effect. The method, boiled down: as §2
Assay [10] is described as follows: qHTS assay to identify small molecule antagonists of the estrogen receptor alpha (ER-alpha) signaling pathway using the BG1 cell line in the presence of 0.1 nM 17-beta-estradiol - cell viability counter screen (AID 1259241). Note: nearly all actives have a fitted effect of over 40% in size. Note: potency is the fitted concentration of half-maximal effect. Put shortly:
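CellTiter-Fluor read (30 min, 37C) on ER-alpha/ERE-luc VM7Luc4E2 cells; 22 hr compound treatment; agonist 0.1 nM E2 final; same-well multiplex.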

The nature of assay [11]: qHTS assay to identify small molecule antagonists of the androgen receptor (AR) signaling pathway using the MDA cell line in the presence of 0.5 nM R1881 - cell viability counter screen (AID 1259242). Note: nearly all actives have a fitted effect of over 45% in size. Note: potency is the fitted concentration of half-maximal effect. The method, boiled down: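 Steps: plate MDA-kb2 cells, rest 5 hr at 37C without CO2; pin in compounds in DMSO; add R1881 to 0.5 nM final; incubate 16 hr; add CellTiter-Fluor, 30 min; read fluorescence.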

Assay [12] addresses Estrogen receptor (Homo sapiens) (UniProt P03372). The assay is described as follows: qHTS assay to identify small molecule antagonists of the estrogen receptor alpha (ER-alpha) signaling pathway using the BG1 cell line in the presence of 0.1 nM 17-beta-estradiol (AID 1259244). Put shortly:
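Antagonist mode: compounds in DMSO are pinned onto VM7Luc4E2 reporter cells, 0.1 nM final 17beta-estradiol is added, and after 22 h at 37C luciferase luminescence is measured with ONE-Glo.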

Assay [13] can be described thus: qHTS assay to identify small molecule phospholipidosis (PLD) inducers (AID 1259344; active = well fitted curve in the direction sought with a large enough effect; an effect the other way counts as inactive or inconclusive). The method, boiled down: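 Cells (HepG2, 900 per well) attach for 4 h, receive LipidTOX Red and compound together, incubate 24 h at 37 C, are fixed 30 min with paraformaldehyde/Hoechst, then imaged at one site per well.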
Assay [14] is described as follows: qHTS assay to identify small molecule HDAC inhibitors - cell viability counter screen (AID 1259365). Put shortly: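 To flag cytotoxic hits, 1,500 wild-type HCT-116 cells per well, plated the day before, receive test compounds for 2hr at 37 C before CellTiter-Glo reagent and a luminescence read.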
The nature of assay [15]: qHTS assay to identify small molecule agonists of the sonic hedgehog signaling (Shh) pathway - cell viability counter screen (AID 1259366). Note: nearly all actives have a fitted effect of over 50% in size. Note: potency is the fitted concentration of half-maximal effect. Put shortly:
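Fluorescence from CellTiter-Fluor reports live cells in this counter screen. NIH/3T3-derived Gli1-Luc reporter cells receive test compounds for 24hr at 37C; reagent goes in at 23hr.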

The nature of assay [16]: qHTS assay to identify small molecule antagonists of the sonic hedgehog signaling (Shh) pathway - cell viability counter screen (AID 1259367). Note: nearly all actives have a fitted effect of over 55% in size. Note: potency is the fitted concentration of half-maximal effect. The method, boiled down: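 Cytotoxicity was assessed in parallel with Shh reporter activity by measuring live-cell protease fluorescence (CellTiter-Fluor) in NIH/3T3 cells stably carrying Gli1-Luc, treated with compound under conditioned medium stimulation for 23 hr plus 1 hr reagent incubation.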

A short description of assay [17]: qHTS RealTime-Glo MT Cell Viability Assay in HepG2 cells - 0 hour (AID 1224889). Note: nearly all actives have a fitted effect of over 50% in size. The method, boiled down: as §3
Assay [18] can be described thus: qHTS assay to identify small molecule HDAC inhibitors (AID 1259364).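 Note: wild-type HCT-116 cells with endogenous class I/II HDAC activity; top concentration of the series differs between compounds; nearly all actives have a fitted effect of over 45% in size.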 The method, boiled down:
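Cells (HCT-116, wild type) are seeded at 1,500 per well, incubated overnight, treated with compound in DMSO for 2 hr, then developed with HDAC-Glo I/II reagent for 30 min at room temperature.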

Assay [19] can be described thus: qHTS assay to identify small molecule agonists of the sonic hedgehog signaling (Shh) pathway (AID 1259368; calls by dose curve;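 note: NIH/3T3-derived 3T3Gli1-Luc cells carrying a stable Gli1-driven firefly luciferase reporter; series mostly up to about 92 µM; nearly all actives have a fitted effect of over 15% in size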). The method, boiled down:
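Cells of a mouse NIH/3T3 clone stably expressing luciferase under the Gli1 transcriptional response element are exposed to test chemicals for 24 hr at 37 C. Pathway activation is detected as a rise in luminescence.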

In assay [20] the target is Androgen receptor (Homo sapiens) (UniProt P10275). The assay is described as follows: qHTS assay to identify small molecule antagonists of the androgen receptor (AR) signaling pathway using the MDA cell line in the presence of 0.5 nM R1881 (AID 1259243). The method, boiled down:
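Stably transfected MDA-kb2 cells express luciferase from an MMTV promoter bearing both AR and GR response elements. Compounds plus 0.5 nM R1881 (final) were incubated 16 hr at 37C without CO2, then luminescence measured.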

The values below come from PubChem BioAssay (Tox21).

Several values for one entry are separate records, joined by “and”; a condition that tells them apart may be missing. Equal entries are not always repeated. Results filed as inconclusive are left out. The source holds several records for some structures; these can differ, active in one and inactive in another. Activity calls are given as the source filed them. Unless noted, calls come from the whole dose curve; as a rule, active = well fitted curve in the direction sought with a large enough effect in the repeat runs; inconclusive = weak or mixed curves; inactive = no such curve, though single readings can be large; an effect the other way counts as inactive or inconclusive.

Sequence of Androgen receptor (Homo sapiens) (P10275 whole entry, looked up): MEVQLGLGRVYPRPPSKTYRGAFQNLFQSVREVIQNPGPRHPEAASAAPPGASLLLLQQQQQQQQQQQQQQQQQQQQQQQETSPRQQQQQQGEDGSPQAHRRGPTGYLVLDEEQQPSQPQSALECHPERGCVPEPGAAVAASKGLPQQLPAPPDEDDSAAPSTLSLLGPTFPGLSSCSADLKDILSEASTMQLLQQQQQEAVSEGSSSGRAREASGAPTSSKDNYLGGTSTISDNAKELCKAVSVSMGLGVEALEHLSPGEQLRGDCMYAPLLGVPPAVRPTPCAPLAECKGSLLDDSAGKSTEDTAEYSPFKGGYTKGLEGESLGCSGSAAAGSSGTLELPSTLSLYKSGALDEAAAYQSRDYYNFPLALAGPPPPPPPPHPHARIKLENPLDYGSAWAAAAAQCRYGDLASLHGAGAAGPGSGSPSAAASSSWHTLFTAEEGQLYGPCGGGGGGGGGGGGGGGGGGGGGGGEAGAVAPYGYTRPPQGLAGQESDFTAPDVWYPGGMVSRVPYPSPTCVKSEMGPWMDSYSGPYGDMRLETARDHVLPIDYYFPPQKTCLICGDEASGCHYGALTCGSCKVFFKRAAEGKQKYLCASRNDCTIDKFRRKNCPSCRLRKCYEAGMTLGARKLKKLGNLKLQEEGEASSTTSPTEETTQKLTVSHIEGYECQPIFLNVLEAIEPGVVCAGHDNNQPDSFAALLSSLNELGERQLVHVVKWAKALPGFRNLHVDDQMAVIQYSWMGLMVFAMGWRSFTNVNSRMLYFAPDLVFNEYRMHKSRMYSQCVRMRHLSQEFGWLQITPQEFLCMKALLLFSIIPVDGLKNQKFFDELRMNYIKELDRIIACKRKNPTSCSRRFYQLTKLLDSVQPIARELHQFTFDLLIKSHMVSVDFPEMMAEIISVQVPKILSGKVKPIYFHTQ
Sequence of Estrogen receptor (Homo sapiens) (P03372 whole entry, looked up): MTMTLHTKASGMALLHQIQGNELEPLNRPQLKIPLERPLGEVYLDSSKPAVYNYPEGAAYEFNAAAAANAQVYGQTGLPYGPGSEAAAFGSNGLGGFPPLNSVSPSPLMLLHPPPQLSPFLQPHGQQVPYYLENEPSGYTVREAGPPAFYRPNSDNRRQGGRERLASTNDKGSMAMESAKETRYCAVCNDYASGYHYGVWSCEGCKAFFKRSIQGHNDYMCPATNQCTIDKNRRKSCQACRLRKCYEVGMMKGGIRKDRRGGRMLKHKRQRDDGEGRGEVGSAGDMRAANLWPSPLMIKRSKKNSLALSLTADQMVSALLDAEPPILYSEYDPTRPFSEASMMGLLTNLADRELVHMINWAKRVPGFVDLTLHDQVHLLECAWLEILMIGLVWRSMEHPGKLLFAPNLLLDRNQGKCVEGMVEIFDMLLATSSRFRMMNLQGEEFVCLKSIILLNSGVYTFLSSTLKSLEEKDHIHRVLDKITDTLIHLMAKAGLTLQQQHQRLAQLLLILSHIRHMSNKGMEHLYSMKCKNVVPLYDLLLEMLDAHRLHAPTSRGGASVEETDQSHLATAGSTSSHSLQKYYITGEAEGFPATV

As to `CC(C)Nc1ccc(Nc2ccccc2)cc1`, the Potency in assay [1] was 48.8 µM (active) and 49 µM (active); in [3], 43.6 µM (active); in assay [5], 54.7 µM (active) and 49 µM (active); in [6], 17.3 µM (active) and 19.5 µM (active); in assay [7] it was 15.4 µM (active) and 17.4 µM (active); in assay [8], 54.9 µM (active). Besides, the Potency entry was “inactive and 49 µM (active)” in [9]; 43.1 µM (active) in assay [10]; 60.9 µM (active) in assay [11]; 21.6 µM (active) in assay [12]; 24.2 µM (active) and 24.3 µM (active) in [15]; 21.6 µM (active) and 24.3 µM (active) in [16]. The Potency result in assay [2], in assay [4] and in assay [14] was “inactive” throughout. In addition, the molecule was called inactive in assay [13].
With `CC(C)(O)C(=O)Nc1ccc([N+](=O)[O-])c(C(F)(F)F)c1`, the Potency result in [1], in assay [2], in [3], in assay [4], in assay [5] and in [8] was “inactive” throughout. The Potency entry in assay [17], in [10], in assay [11], in assay [18], in assay [14] and in assay [16] was “inactive” each time. Besides, the Potency result in [19] is “inactive”. Further, the Potency is 25.1 µM (active) and 17.9 µM (active) in [6]; 25.1 µM (active) in assay [7]; 31.3 µM (active) and 35.5 µM (active) in [12].
For `Oc1ccc(Cl)cc1Cc1ccccc1`, the Potency was 12.3 µM (active) and 22.1 µM (active) and 21.3 µM (active) in assay [1]; “inactive and 33.1 µM (active)” in assay [3]; 49.6 µM (active) and inactive in assay [5]; 21.9 µM (active) and 19.7 µM (active) in assay [6]; 21.9 µM (active) and 26.3 µM (active) and 21.3 µM (active) in assay [7]; “inactive and 31.3 µM (active)” in assay [9]. Further, the Potency in [20] is 12.2 µM (active) and 4.38 µM (active); in assay [15] it was 55.1 µM (active) and inactive. For the same molecule, the Potency entry in assay [2], in assay [4], in [17], in [10], in assay [18] and in [16] was “inactive” throughout. Moreover, in [19], the Potency result was “inactive”. Further, the call in [13] was inactive.
On to `O=[N+]([O-])c1ccc(Nc2ccccc2)cc1`, for which the Potency entry in assay [1], in assay [2], in assay [3], in [4], in assay [5] and in [8] was “inactive” each time. The Potency result in assay [17], in [9], in assay [11], in [18] and in assay [19] was “inactive” in each case. Further, the Potency in [6] was 44 µM (active) and 21.9 µM (active); in [16] it was 48.9 µM (active).
Turning to `CCC(=O)Nc1ccc(Cl)c(Cl)c1`, the Potency entry in [1], in [2], in assay [3], in assay [4], in assay [5] and in [8] was “inactive” each time. For the same molecule, the Potency entry in assay [17], in assay [9], in [10], in assay [18], in assay [14] and in [15] was “inactive” each time. Besides, the Potency entry in [16] is “inactive”. In addition, the Potency in assay [6] is 44.5 µM (active) and 43.6 µM (active); in [20], 7 µM (active) and 13.7 µM (active).
In the case of `N#Cc1nn(-c2c(Cl)cc(C(F)(F)F)cc2Cl)c(N)c1S(=O)C(F)(F)F` (configuration not stated), the Potency result in [1], in assay [2], in [3], in assay [4], in assay [5] and in assay [8] was “inactive” each time. Besides, the Potency result in assay [17], in assay [10], in assay [18], in [15] and in [16] was “inactive” each time. For the same molecule, the Potency in assay [6] is 19.6 µM (active); in assay [7], 19.6 µM (active); in [20], 9.75 µM (active) and 15 µM (active); in [12] it was 6.9 µM (active) and 21.1 µM (active). Besides, the molecule was classed as inactive in [13].
